Laboratory results as given in PubChem BioAssay AID2733 (National Center for Advancing Translational Sciences (NCATS), 2010).
Inconclusive results are not listed. The source made the active and inactive calls. Calls come from the whole dose curve; as a rule, active = well fitted inhibition curve with a large enough effect; inconclusive = small, poorly fitted or top-dose-only effect; inactive = flat fitted curve, though single readings scatter.

Experiment: High Content Assay for Compounds that inhibit the Assembly of the Perinucleolar Compartment: PC3M Cytotoxicity
Details: PC3M cells, ATPLite luminescence viability, 24 h; series mostly up to 46.1 µM; activity change, negative = cytotoxicity: at the top concentration
Outline: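 ATPLite luminescent ATP readout after 24 h compound exposure at 37 C of PC3M-GFP reporter cells, 2000 per well. Compounds pinned as 23 nl of stock, in duplicate; controls camptothecin and DMSO.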
In the case of `CCc1ccc(S(=O)(=O)/N=C2/C=C(Sc3ncn[nH]3)C(=O)c3ccccc32)cc1`, the Potency is reported as 35.5 µM (active).
With `COc1ccc(-c2nc(NC(=O)c3n[nH]c(=O)c4ccccc34)sc2C)cc1` the Potency was 7.08 µM (active).
With `CCCSc1cc(N2CCN(C)CC2)nc(-c2ccc(OC)cc2)n1` the “activity change, negative = cytotoxicity” value was -2.66% (inactive).
In the case of `COc1ccc(-c2cc(C#N)nc(N3CCN(C)CC3)n2)cc1`, the “activity change, negative = cytotoxicity” value is reported as -4.37% (inactive).
For `CCCCN(C(=O)Nc1ccc(Cl)cc1)C1CCN(C(C)=O)CC1`, the “activity change, negative = cytotoxicity” value was -17.1% (inactive).
In the case of `Cc1c(NC(=O)COC(=O)c2cc(-c3ccc(-c4ccccc4)cc3)nc3ccccc23)c(=O)n(-c2ccccc2)n1C`, the Potency is reported as 5.01 µM (active).
For `O=c1[nH]cnc2c1C(c1ccccc1[N+](=O)[O-])c1c(nc[nH]c1=O)O2`, the “activity change, negative = cytotoxicity” value was 7.92% (inactive).
With `O=C(N/N=C\c1ccc([N+](=O)[O-])s1)c1cncc(Br)c1` the Potency was 25.1 µM (active).
In the case of `O=C(Nc1cccnc1)c1cccs1`, the “activity change, negative = cytotoxicity” value is reported as 13.2% (inactive).
In the case of `CCOC(=O)Cn1c(-c2nonc2NC(=O)c2ccccc2F)nc2ccccc21`, the Potency is reported as 4.47 µM (active).
In the case of `C=CCNC(=S)N/N=C(\C)c1ccccn1`, the Potency is reported as 6.31 µM (active).
With `C/C(N)=C(/C#N)C(=O)COC(=O)c1cc(C)n(-c2ccc(F)cc2)c1C` the Potency was 12.6 µM (active).
In the case of `Nc1ccc2c(c1)C(=O)C(=O)c1ccccc1-2`, the Potency is reported as 22.4 µM (active).
With `Cc1ccccc1C(=O)NNC(=S)Nc1cccc(C(F)(F)F)c1` the “activity change, negative = cytotoxicity” value was -7.03% (inactive).
With `COC(=O)c1ccc(CSc2ccccc2C)o1` the “activity change, negative = cytotoxicity” value was 11.2% (inactive).
With `Cc1cc(C(=O)Cn2nnc3ccccc3c2=O)c(C)n1-c1ccccc1F` the Potency was 7.94 µM (active).
With `Cc1ccc(-n2cc(-c3ccccc3)c3c(NN4CCOCC4)ncnc32)cc1` the “activity change, negative = cytotoxicity” value was -0.717% (inactive).
